Experimental data reported in the antibiotic and cytotoxicity screens of Wong et al. (2023).
About 1,500 (3.8%) of roughly 39,000 compounds were called active. The entries come from a sample that favours actives as a whole.

test system: HSkMC (human skeletal muscle cells); test: cytotoxicity call (relative viability < 0.9); details: 10 µM

Structure (SMILES) | cytotoxicity call
C[C@@H]1CN([C@H](C)CO)C(=O)c2cc(NC(=O)Nc3ccc(C(F)(F)F)cc3)ccc2O[C@@H](C)CCCCO[C@H]1CN(C)S(=O)(=O)c1ccc(F)cc1 | inactive
COc1cc(C(=O)N2CCC(N3CCN(C)CC3)CC2)ccc1Nc1ncc2c(n1)N(C)c1ccccc1C(=O)N2C | inactive
C[C@H](CO)N1C[C@H](C)[C@@H](CN(C)C(=O)Nc2cccc(Cl)c2Cl)OCc2ccccc2-c2c(n(C)c3ccccc23)C1=O | active
COc1ccc(NC(=O)Nc2ccc3c(c2)C(=O)N([C@@H](C)CO)C[C@H](C)[C@H](CN(C)Cc2ccc(C(F)(F)F)cc2)OCCCC[C@H](C)O3)cc1 | inactive
NCCCCCNC(=O)[C@H]1C[C@H]2C(=O)NCC(=O)N2[C@H]1c1cccc(OCCO)c1 | inactive
COc1ccc2c3c([nH]c2c1)[C@@H](CO)N(C[C@]13CN(CC2CCCCC2)C1)C(=O)Nc1cccc(c1)F | active
COc1ccc(NC(=O)Nc2ccc3c(c2)C(=O)N([C@H](C)CO)C[C@H](C)[C@H](CN(C)Cc2ccc(C(=O)Nc4ccccc4N)cc2)OCCCC[C@@H](C)O3)cc1 | inactive
C[C@H]1CN([C@@H](C)CO)S(=O)(=O)c2ccc(C#Cc3ccncc3)cc2O[C@@H]1CN(C)S(=O)(=O)c1ccc(F)cc1 | active
CN(C)C(=O)C[C@H]1CC[C@@H]2[C@@H](COc3ccc(NS(=O)(=O)c4cccc(F)c4)cc3C(=O)N2C)O1 | inactive
COC[C@H]1CNN1C(=O)c1cc(C)oc1C | inactive
COc1ccc(NC(=O)Nc2ccc3c(c2)C(=O)N([C@H](C)CO)C[C@H](C)[C@H](CN(C)Cc2ccc(Oc4ccccc4)cc2)O3)cc1 | active
C[C@@H]1CN([C@H](C)CO)C(=O)Cc2cc(NS(C)(=O)=O)ccc2O[C@H]1CN(C)C(=O)Nc1ccc2c(c1)OCO2 | inactive
Cc1c(CN2CCN(C(=O)[C@H](C)O)CC2)sc2c(N3CCOCC3)nc(-c3cnc(N)nc3)nc12 | active
C=CCC[C@H](Cc1ccc(F)cc1)C(=O)OC[C@@H](NC(=O)[C@H](CC=C)CC(=O)N(CCO)Cc1ccccc1)c1ccccc1 | inactive
C[C@H]1CN([C@@H](C)CO)C(=O)Cc2cc(NC(=O)Nc3ccc(F)cc3)ccc2O[C@H]1CN(C)Cc1ccc(C(F)(F)F)cc1 | active
Cc1noc(C)c1S(=O)(=O)Nc1ccc2c(c1)C(=O)N([C@H](C)CO)C[C@H](C)[C@@H](CN(C)S(=O)(=O)c1ccccc1)O2 | inactive
C[C@@H]1CCCCO[C@@H](CN(C)S(=O)(=O)c2cn(C)cn2)[C@H](C)CN([C@@H](C)CO)C(=O)c2cc(NC(=O)CCCN(C)C)ccc2O1 | inactive
Cc1ccc2cccc(OCCOc3ccccc3C(C)C)c2n1 | inactive
C[C@H]1CN([C@@H](C)CO)C(=O)Cc2cc(NC(=O)Cc3cn(C)c4ccccc34)ccc2O[C@H]1CN(C)Cc1ccc(Cl)c(Cl)c1 | active
C[C@H]1CN([C@@H](C)CO)C(=O)c2c(c3ccccc3n2C)-c2ccccc2CO[C@@H]1CN(C)C(=O)Nc1cccc(C(F)(F)F)c1 | inactive
C[C@@H]1CN([C@@H](C)CO)C(=O)c2cc(NC(=O)Nc3ccc(F)cc3)ccc2O[C@@H](C)CCCCO[C@@H]1CN(C)Cc1ccc(C(=O)O)cc1 | inactive
C[C@@H]1CN([C@@H](C)CO)C(=O)Cc2cc(NC(=O)Nc3ccccc3)ccc2O[C@@H]1CN(C)Cc1ccc(-c2ccccc2)cc1 | inactive
C[C@@H]1CN([C@H](C)CO)C(=O)Cc2cc(NC(=O)Nc3ccc(C(F)(F)F)cc3)ccc2O[C@H]1CN(C)C(=O)NC1CCCCC1 | inactive

Structure (SMILES) | cytotoxicity call
COc1ccc(NC(=O)Nc2ccc3c(c2)C(=O)N([C@@H](C)CO)C[C@@H](C)[C@@H](CN(C)Cc2ccc(C(=O)Nc4ccccc4N)cc2)O3)cc1 | inactive
C[C@@H]1CCCCO[C@H](CN(C)Cc2ccc(Cl)c(Cl)c2)[C@@H](C)CN([C@H](C)CO)C(=O)c2cc(NC(=O)c3ccncc3)ccc2O1 | inactive
C[C@H](CO)N1C[C@H](C)[C@H](CN(C)Cc2ccc(Cl)c(Cl)c2)OCc2ccccc2-c2c(n(C)c3ccccc23)C1=O | inactive
COC12C(COC(N)=O)C3=C(C(=O)C(C)=C(N)C3=O)N1CC1NC12 (stereo not drawn) | inactive
C[C@@H]1CCCCO[C@H](CN(C)CC2CC2)[C@H](C)CN([C@@H](C)CO)C(=O)c2cc(NC(=O)Nc3ccc(C(F)(F)F)cc3)ccc2O1 | active
COc1ccc(NC(=O)N(C)C[C@H]2OCCCC[C@@H](C)Oc3ccc(NC(=O)NC(C)C)cc3C(=O)N([C@H](C)CO)C[C@H]2C)cc1 | inactive
C[C@H]1CCCCO[C@H](CN(C)CC2CC2)[C@@H](C)CN([C@@H](C)CO)C(=O)c2cc(NC(=O)C3CCCCC3)ccc2O1 | inactive
COc1ccc(S(=O)(=O)Nc2ccc3c(c2)C(=O)N([C@H](C)CO)C[C@H](C)[C@@H](CN(C)S(=O)(=O)c2ccc(OC)cc2)O3)cc1 | inactive
COc1ccc(CN(C)C[C@@H]2OCCCC[C@H](C)Oc3ccc(NS(=O)(=O)c4ccc(Cl)cc4)cc3C(=O)N([C@H](C)CO)C[C@H]2C)cc1 | inactive
Cc1noc(C)c1S(=O)(=O)Nc1ccc2c(c1)CC(=O)N([C@@H](C)CO)C[C@H](C)[C@H](CN(C)Cc1ccccc1)O2 | inactive
COc1ccc(CN(C)C[C@H]2Oc3ccc(NC(=O)C4CC4)cc3CC(=O)N([C@@H](C)CO)C[C@H]2C)cc1 | inactive
COc1ccc(CN(C)C[C@H]2OCCCC[C@H](C)Oc3ccc(NC(=O)Nc4cccc5ccccc45)cc3C(=O)N([C@@H](C)CO)C[C@H]2C)cc1 | inactive
C[C@H](CO)N1C[C@H](C)[C@H](CN(C)C(=O)CN2CCOCC2)Oc2ncc(C#C[C@@H](C)O)cc2C1=O | inactive
CCOC(=O)CCCCCCCCCCCC[C@@H]1C=CCC1 | inactive
C[C@H]1CN([C@@H](C)CO)S(=O)(=O)c2ccc(C#CC3CC3)cc2O[C@H]1CN(C)C(=O)c1cccc(F)c1 | inactive
C[C@@H]1CN([C@@H](C)CO)C(=O)Cc2cc(NC(=O)Nc3ccc(C(F)(F)F)cc3)ccc2O[C@H]1CN(C)Cc1ccc2c(c1)OCO2 | inactive
COc1ccc(C[C@@H]2c3cc(OC)c(OC)cc3CC[N@+]2(C)CCC(=O)OCCCCCOC(=O)CC[N@@+]2(C)CCc3cc(OC)c(OC)cc3[C@H]2Cc2ccc(OC)c(OC)c2)cc1OC | active
Cc1noc(C)c1S(=O)(=O)Nc1cccc2c1O[C@@H](CN(C)S(=O)(=O)c1ccc(Cl)cc1)[C@@H](C)CN([C@H](C)CO)C2=O | inactive
C[C@@H]1CCCCO[C@H](CN(C)Cc2ccc(Cl)c(Cl)c2)[C@@H](C)CN([C@H](C)CO)C(=O)c2cc(NC(=O)NC3CCCCC3)ccc2O1 | inactive
C[C@@H]1CN([C@@H](C)CO)C(=O)c2cc(NS(C)(=O)=O)ccc2O[C@@H](C)CCCCO[C@@H]1CN(C)S(=O)(=O)c1cccs1 | inactive
C[C@H](CO)N1C[C@H](C)[C@H](CN(C)Cc2ccc(-c3ccccc3)cc2)OCc2ccccc2-c2c(n(C)c3ccccc23)C1=O | active
O=S(=O)(c1c[nH]c2ncccc12)N1CC(S(=O)(=O)N2CCOCC2)C1 | inactive
C[C@H]1CCCCO[C@H](CN(C)Cc2ccncc2)[C@@H](C)CN([C@@H](C)CO)C(=O)c2cc(NC(=O)c3ccccc3)ccc2O1 | inactive

Structure (SMILES) | cytotoxicity call
C[C@H](CO)N1C[C@H](C)[C@@H](CN(C)C(=O)Cc2ccccn2)Oc2cc(-c3cccc(C(=O)N(C)C)c3)ccc2S1(=O)=O | inactive
C[C@@H]1CCCCO[C@@H](CN(C)C(=O)Nc2cccc3ccccc23)[C@H](C)CN([C@@H](C)CO)C(=O)c2cc(NS(=O)(=O)c3ccc(Cl)cc3)ccc2O1 | inactive
C[C@@H]1CN([C@H](C)CO)C(=O)c2cc(/C=C/c3ccccc3)cnc2O[C@H]1CN(C)C(=O)c1cnccn1 | inactive
C[C@@H]1CN([C@H](C)CO)C(=O)c2cc(NC(=O)Nc3cccc4ccccc34)ccc2O[C@@H](C)CCCCO[C@@H]1CN(C)Cc1ccc2c(c1)OCO2 | active
Brc1ccc2nc(N3CCCN(Cc4ccccc4)CC3)nc(NC3CCN(Cc4ccccc4)CC3)c2c1 | active
CCSc1nnc2c(=O)[nH]c(=O)[nH]c2n1 | inactive
Cc1ccc(S(=O)(=O)Nc2ccc3c(c2)C(=O)N([C@H](C)CO)C[C@H](C)[C@@H](CN(C)C(=O)Nc2c(C)noc2C)OCCCC[C@H](C)O3)cc1 | inactive
CC(C)N1CCOC[C@@]2(C1)CN(S(C)(=O)=O)CCO2 | inactive
CC(=O)OC1CCC2(C)C(CC(OC(C)=O)C3(C)C2CCC2(C)C(c4ccoc4)OC(=O)C4OC423)C1(C)C (stereo not drawn) [3beta-ACETOXYDEOXODIHYDROGEDUNIN ] | inactive
C[C@@H]1CCCCO[C@H](CN(C)Cc2ccc(C(=O)O)cc2)[C@H](C)CN([C@H](C)CO)C(=O)c2cc(NC(=O)Nc3ccc(F)cc3)ccc2O1 | inactive
Cc1noc(C)c1NC(=O)N(C)C[C@@H]1Oc2c(NC(=O)c3ccc(-c4nccs4)cc3)cccc2C(=O)N([C@H](C)CO)C[C@@H]1C | inactive
O=C(O)c1ccccc1-c1c2cc(I)c(=O)c(I)c-2oc2c(I)c(O)c(I)cc12 | active
Cc1cc(C(=O)c2cc3cc(Cl)ccc3o2)ccc1Cl | inactive
COCC(=O)N1C[C@@H](C)[C@@H](OC)CN(C)C(=O)c2cc(NC(=O)c3ccc(F)cc3)ccc2OC[C@H]1C | inactive
NCC(=O)NCC(=O)O | inactive
C[C@@H]1CCCCO[C@H](CN(C)C(=O)CCC(F)(F)F)[C@@H](C)CN([C@H](C)CO)C(=O)c2cc(NC(=O)Cc3ccccc3)ccc2O1 | inactive
Cc1onc(-c2ccccc2)c1C(=O)NC1C(=O)N2C1SC(C)(C)C2C(=O)[O-].[Na+] (stereo not drawn) | inactive
COc1ccc(NC(=O)Nc2ccc3c(c2)C(=O)N([C@H](C)CO)C[C@@H](C)[C@H](CN(C)S(=O)(=O)c2ccc(Cl)cc2)OCCCC[C@@H](C)O3)cc1 | inactive
CC(C)CC(=O)Nc1cncc(-c2ccc3[nH]nc(-c4nc5cncc(-c6cccc(F)c6)c5[nH]4)c3c2)c1 | active
C[C@@H]1CN([C@@H](C)CO)C(=O)c2cccc(NC(=O)Nc3ccccc3)c2O[C@@H]1CN(C)Cc1ccc(Cl)c(Cl)c1 | inactive
C[C@@H]1CN([C@H](C)CO)S(=O)(=O)c2ccc(-c3cncnc3)cc2O[C@@H]1CN(C)C(=O)C1CCCCC1 | inactive
COc1c(C)cnc2c1c(=O)n(CC(N)=O)c(=O)n2C | inactive
